Assay results: PubChem BioAssay (NCATS)
Results filed as inconclusive are left out. Calls of active or inactive are those of the source. Calls come from the whole dose curve; as a rule, active = well fitted inhibition curve with a large enough effect; inconclusive = small, poorly fitted or top-dose-only effect; inactive = flat fitted curve, though single readings scatter. Peptide text beside a SMILES is read from it.

Test system: not listed separately
Experiment: qHTS profiling for inhibitors of Plasmodium falciparum proliferation (AID 504749); note: nearly all actives have a fitted effect of over 60% in size
Settings: P. falciparum in erythrocytes, SYBR Green DNA, 72 h; parasite line A
Summary of the method: (§1)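 Parasite proliferation within erythrocytes, 72 h exposure. Endpoint: SYBR Green I fluorescence after overnight lysis at room temperature. Controls: 0.29 uM artemisinin, DMSO.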
Potency is the fitted concentration of half-maximal effect.

Potency, active:
COC1C=CO[C@@]2(C)Oc3c(C)c(O)c4c(O)c(c(C=NN5CCN(C)CC5)c(O)c4c3C2=O)NC(=O)/C(C)=C\C=CC(C)C(O)[C@@H](C)C(O)C(C)[C@H](OC(C)=O)C1C (stereo partly drawn) 3980 nM
COc1ccc(CC(N)C(=O)NC2C(CO)OC(n3cnc4c(N(C)C)ncnc43)C2O)cc1 (stereo not drawn) 794 nM
COc1ccc2cc1Oc1ccc(cc1)CC1c3c(cc4c(c3Oc3cc5c(cc3OC)CCN(C)C5C2)OCO4)CCN1C (stereo not drawn) 8910 nM
COc1cc(C2c3cc4c(cc3C(O[C@@H]3OC5COC(c6cccs6)OC5C(O)C3O)C3COC(=O)C23)OCO4)cc(OC)c1O (stereo partly drawn) 1120 nM

Same assay, conditions: P. falciparum in erythrocytes, SYBR Green DNA, 72 h; parasite line B

Potency, active:
COC1C=CO[C@@]2(C)Oc3c(C)c(O)c4c(O)c(c(C=NN5CCN(C)CC5)c(O)c4c3C2=O)NC(=O)/C(C)=C\C=CC(C)C(O)[C@@H](C)C(O)C(C)[C@H](OC(C)=O)C1C (stereo partly drawn) 3980 nM
COc1ccc(CC(N)C(=O)NC2C(CO)OC(n3cnc4c(N(C)C)ncnc43)C2O)cc1 (stereo not drawn) 1000 nM
COc1ccc2cc1Oc1ccc(cc1)CC1c3c(cc4c(c3Oc3cc5c(cc3OC)CCN(C)C5C2)OCO4)CCN1C (stereo not drawn) 10000 nM
COc1cc(C2c3cc4c(cc3C(O[C@@H]3OC5COC(c6cccs6)OC5C(O)C3O)C3COC(=O)C23)OCO4)cc(OC)c1O (stereo partly drawn) 2000 nM

Test system: 3D7
Experiment: as above
Settings: P. falciparum in erythrocytes, SYBR Green DNA, 72 h; series mostly up to 12.8 µM
Summary of the method: as §1

Potency, inactive:
CCC(C)C(=O)OC1CCC=C2C=CC(C)C(CCC3CC(O)CC(=O)O3)[C@@H]21 (stereo partly drawn)
C[C@]1(c2ccccc2)OC(C(=O)O)=CC1=O
OCC1OC([S-])[C@H](O)C(O)C1O.[Au+] (stereo partly drawn)
COC(=O)N/N=C/C1=C[N+](=O)c2ccccc2[N+]1=O
CN1CC(=O)N=C1N
CNC1CC(N)[C@H](O)[C@@H](O[C@@H]2OC(CO)C3OC4(OC(C(N)CO)C(O)C(O)C4O)O[C@@H]3[C@H]2O)C1O (stereo partly drawn)
CC(=O)N[C@@H]1C(O)OC(CO)C(O)C1O (stereo partly drawn)
CCC(CCC(C)C1CCC2C3CC=C4CC(O)CC[C@@]4(C)C3CC[C@@]12C)C(C)C (stereo partly drawn)
O=C1OC(CO)C(O)C(O)C1O (stereo not drawn)
CCCC(=O)O[C@]1(C(=O)CO)CCC2[C@@H]3CCC4=CC(=O)CC[C@]4(C)C3C(O)C[C@]21C (stereo partly drawn)
COC(=O)C(Cc1ccccc1)NC(=O)C(N)CC(=O)O (stereo not drawn) (H-Asp-Phe-OMe; configuration not given here)
CC[C@@]12CCCN3CCc4c(n(c5ccccc45)[C@](O)(C(=O)OC)C1)C32 (stereo partly drawn)
CC1(C)SC2C(N3C(=O)C(c4ccccc4)NC3(C)C)C(=O)N2C1C(=O)O (stereo not drawn)
CC1CCC(C(C)C)C(=O)C1 (stereo not drawn)
CC(=O)N[C@H](CC(C)C)C(=O)O
CC(C)C1CCC(C(=O)NC(Cc2ccccc2)C(=O)O)CC1 (stereo not drawn)
COc1ccc2cc(C(C)CO)ccc2c1 (stereo not drawn)
CNC1C(OC2C(O[C@@H]3C(O)C(O)[C@@H](N=C(N)N)C(O)C3N=C(N)N)OC(C)[C@@]2(O)CO)OC(CO)C(O)C1O (stereo partly drawn)
CC1C2CCC3C4CC=C5CC(N(C)C)CC[C@@]5(C)C4CC[C@@]32CN1C (stereo partly drawn)
C[C@]12C=CC(=O)C=C1CCC1C2C(O)C[C@]2(C)C1CC[C@]2(O)C(=O)CO (stereo partly drawn)
COc1ccc2c(c1)N(C[C@@H](C)CN(C)C)c1ccccc1S2
CCOC(=O)C1=CC(OC(CC)CC)C(NC(C)=O)C(N)C1 (stereo not drawn)
CN(C)CCc1c[nH]c2ccc(CC3COC(=O)N3)cc12 (stereo not drawn)
NCC1CCC(N)C(O[C@@H]2C(O)[C@H](O[C@H]3OC(CO)C(O)C(N)C3O)[C@@H](N)C[C@H]2N)O1 (stereo partly drawn)
OCC1O[C@H](OC2C(CO)O[C@@](O)(CO)C2O)C(O)C(O)C1O (stereo partly drawn)
CC1(C)OC2CO[C@]3(COS(N)(=O)=O)OC(C)(C)OC3C2O1 (stereo partly drawn)
CC(=O)OC1CCC2C3CCc4cc(O)ccc4C3CCC12C (stereo not drawn)
CN(C)CCCOC1C(C(O)CO)OC2OC(C)(C)O[C@@H]21 (stereo partly drawn)

Potency, active:
COC1C=CO[C@@]2(C)Oc3c(C)c(O)c4c(O)c(c(C=NN5CCN(C)CC5)c(O)c4c3C2=O)NC(=O)/C(C)=C\C=CC(C)C(O)[C@@H](C)C(O)C(C)[C@H](OC(C)=O)C1C (stereo partly drawn) 2000 nM
COc1ccc(CC(N)C(=O)NC2C(CO)OC(n3cnc4c(N(C)C)ncnc43)C2O)cc1 (stereo not drawn) 1000 nM
COc1ccc2cc1Oc1ccc(cc1)CC1c3c(cc4c(c3Oc3cc5c(cc3OC)CCN(C)C5C2)OCO4)CCN1C (stereo not drawn) 11200 nM
COc1cc(C2c3cc4c(cc3C(O[C@@H]3OC5COC(c6cccs6)OC5C(O)C3O)C3COC(=O)C23)OCO4)cc(OC)c1O (stereo partly drawn) 2000 nM

Test system: 7G8
Experiment: as above
Settings: P. falciparum in erythrocytes, SYBR Green DNA, 72 h; series mostly up to 12.8 µM
Summary of the method: as §1

Potency, inactive:
CCC(C)C(=O)OC1CCC=C2C=CC(C)C(CCC3CC(O)CC(=O)O3)[C@@H]21 (stereo partly drawn)
C[C@]1(c2ccccc2)OC(C(=O)O)=CC1=O
COC(=O)N/N=C/C1=C[N+](=O)c2ccccc2[N+]1=O
CN1CC(=O)N=C1N
CNC1CC(N)[C@H](O)[C@@H](O[C@@H]2OC(CO)C3OC4(OC(C(N)CO)C(O)C(O)C4O)O[C@@H]3[C@H]2O)C1O (stereo partly drawn)
CCC(CCC(C)C1CCC2C3CC=C4CC(O)CC[C@@]4(C)C3CC[C@@]12C)C(C)C (stereo partly drawn)
O=C1OC(CO)C(O)C(O)C1O (stereo not drawn)
CCCC(=O)O[C@]1(C(=O)CO)CCC2[C@@H]3CCC4=CC(=O)CC[C@]4(C)C3C(O)C[C@]21C (stereo partly drawn)
COC(=O)C(Cc1ccccc1)NC(=O)C(N)CC(=O)O (stereo not drawn) (H-Asp-Phe-OMe; configuration not given here)
CC1(C)SC2C(N3C(=O)C(c4ccccc4)NC3(C)C)C(=O)N2C1C(=O)O (stereo not drawn)
CC1CCC(C(C)C)C(=O)C1 (stereo not drawn)
CC(=O)N[C@H](CC(C)C)C(=O)O
CC(C)C1CCC(C(=O)NC(Cc2ccccc2)C(=O)O)CC1 (stereo not drawn)
COc1ccc2cc(C(C)CO)ccc2c1 (stereo not drawn)
CNC1C(OC2C(O[C@@H]3C(O)C(O)[C@@H](N=C(N)N)C(O)C3N=C(N)N)OC(C)[C@@]2(O)CO)OC(CO)C(O)C1O (stereo partly drawn)
C[C@]12C=CC(=O)C=C1CCC1C2C(O)C[C@]2(C)C1CC[C@]2(O)C(=O)CO (stereo partly drawn)
OCC1O[C@H](OC2C(CO)O[C@@](O)(CO)C2O)C(O)C(O)C1O (stereo partly drawn)
CN(C)CCCOC1C(C(O)CO)OC2OC(C)(C)O[C@@H]21 (stereo partly drawn)

Potency, active:
COC1C=CO[C@@]2(C)Oc3c(C)c(O)c4c(O)c(c(C=NN5CCN(C)CC5)c(O)c4c3C2=O)NC(=O)/C(C)=C\C=CC(C)C(O)[C@@H](C)C(O)C(C)[C@H](OC(C)=O)C1C (stereo partly drawn) 112 nM
COc1ccc(CC(N)C(=O)NC2C(CO)OC(n3cnc4c(N(C)C)ncnc43)C2O)cc1 (stereo not drawn) 316 nM
COc1ccc2cc1Oc1ccc(cc1)CC1c3c(cc4c(c3Oc3cc5c(cc3OC)CCN(C)C5C2)OCO4)CCN1C (stereo not drawn) 2240 nM
COc1ccc2c(c1)N(C[C@@H](C)CN(C)C)c1ccccc1S2 3550 nM
COc1cc(C2c3cc4c(cc3C(O[C@@H]3OC5COC(c6cccs6)OC5C(O)C3O)C3COC(=O)C23)OCO4)cc(OC)c1O (stereo partly drawn) 631 nM
